Results filed as inconclusive are left out. Calls of active or inactive are those of the source. Rule for the calls: active = hit-call score of the fitted dose curve at least 0.9, where 1 is the maximum; inconclusive = response in the unintended direction; inactive = score below 0.9.
Experiments:
[1] = target: human Serotonin, 5-Hydroxytryptamine Receptor 7 (5HT7), HTR7 (gene 3363) (UniProt P34969); assay: NVS_GPCR_h5HT7: NovaScreen (NVS) G Protein-Coupled Receptor Assay for human Serotonin, 5-Hydroxytryptamine Receptor 7 (5HT7) (AID 2283255);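 note: hits reduce specific radioligand binding relative to DMSO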
Method in brief: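 Filter-bound radioactivity counted after 1 h, with loss of specific radioligand binding fitted against DMSO. Membrane protein came from CHO cells expressing human 5HT7. Chemicals were tested first at 25 uM in duplicate, then in concentration series if active.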

[2] = target: human Serotonin, 5-Hydroxytryptamine Receptor 6 (5HT6), HTR6 (gene 3362) (UniProt P50406); assay: NVS_GPCR_h5HT6: NovaScreen (NVS) G Protein-Coupled Receptor Assay for human Serotonin, 5-Hydroxytryptamine Receptor 6 (5HT6) (AID 2283253)
Method in brief: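 Filter scintillation counting of radioligand displacement from HEK293-expressed 5HT6, 1 hour post-dose, with loss of signal relative to DMSO. Single 25 uM duplicates first, with concentration series for confirmation.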

[3] = test system: guinea pig Muscarinic, Peripheral (Mperiperal) Receptor, Non-selective Binding, gene 100379235; assay: NVS_GPCR_gMPeripheral_NonSelective: NovaScreen (NVS) G Protein-Coupled Receptor Assay for guinea pig Muscarinic, Peripheral (Mperiperal) Receptor, Non-selective Binding (AID 2283250)
Method in brief: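 Screened in duplicate at 25 uM, hits retested in concentration series to 50 uM max, using bladder membrane radioligand displacement from guinea pig. Filtration and scintillation counting 1 h post-dose, fitted relative to DMSO.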

[4] = target: human Adrenergic, Beta 1 Receptor (Adrb1), ADRB1 (gene 153) (UniProt P08588); assay: NVS_GPCR_hAdrb1: NovaScreen (NVS) G Protein-Coupled Receptor Assay for human Adrenergic, Beta 1 Receptor (Adrb1) (AID 2283258)
Method in brief: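 Membranes/protein extracted from human neuroepithelioma cells, radioligand competition binding read by filtration and scintillation 2 h post-dose. Single 25 uM duplicate screen, then concentration-response follow-up; DMSO as negative control.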

[5] = test system: bovine Histamine 1 Receptor (H1), gene 281231; assay: NVS_GPCR_bH1: NovaScreen (NVS) G Protein-Coupled Receptor Assay for bovine Histamine 1 Receptor (H1) (AID 2283246)
Method in brief: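 Hits from a 25 uM duplicate primary screen were retested in concentration series (top 50 uM); binding measured as scintillation-counted displacement of radioligand from bovine cerebellar membranes after 1 h, normalised to DMSO.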

[6] = target: human Serotonin, 5-Hydroxytryptamine Receptor 5A (5HT5A), HTR5A (gene 3361) (UniProt P47898); assay: NVS_GPCR_h5HT5A: NovaScreen (NVS) G Protein-Coupled Receptor Assay for human Serotonin, 5-Hydroxytryptamine Receptor 5A (5HT5A) (AID 2283251)
Method in brief: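 Membranes from HEK293 cells, radioligand binding read by filtration and scintillation after 1 h. Single-concentration duplicate testing at 25 uM, then concentration-response for actives; positive-direction fitting relative to DMSO.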

[7] = target: guinea pig Opioid, Kappa 1 Receptor (OpiateK), OPRK1 (gene 100135587) (UniProt P41144); assay: NVS_GPCR_gOpiateK: NovaScreen (NVS) G Protein-Coupled Receptor Assay for guinea pig Opioid, Kappa 1 Receptor (OpiateK) (AID 2283252);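 note: active means reduced radioligand binding relative to DMSO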
Method in brief: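 Radioligand binding to kappa opioid receptor in guinea pig cerebellar membranes, read by filtration and scintillation at 2 h. Compounds first tested in duplicate at 25 uM, then actives in concentration series; signal loss fitted against DMSO.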

[8] = target: human Adrenergic, Alpha 2A Receptor (Adra2A), ADRA2A (gene 150) (UniProt P08913); assay: NVS_GPCR_hAdra2A: NovaScreen (NVS) G Protein-Coupled Receptor Assay for human Adrenergic, Alpha 2A Receptor (Adra2A) (AID 2283257)
Method in brief: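 Displacement of a specific radioligand from HT29 membrane protein was counted by filter scintillation after 1 h. Compounds were screened in duplicate at 25 uM, and actives were retested in concentration series. Fitting was positive-direction against DMSO.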

[9] = target: human Adrenergic, Alpha 2c Receptor (Adra2C), ADRA2C (gene 152) (UniProt P18825); assay: NVS_GPCR_hAdra2C: NovaScreen (NVS) G Protein-Coupled Receptor Assay for human Adrenergic, Alpha 2c Receptor (Adra2C) (AID 2283259)
Method in brief: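 Screened first in duplicate at 25 uM, with actives then run as concentration series. Membranes from Sf9 cells were exposed for 1 h, and displacement of radioligand was counted after filtration, using DMSO as baseline.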

[10] = target: human Adrenergic, Beta 3 Receptor (Adrb3), ADRB3 (gene 155) (UniProt P13945); assay: NVS_GPCR_hAdrb3: NovaScreen (NVS) G Protein-Coupled Receptor Assay for human Adrenergic, Beta 3 Receptor (Adrb3) (AID 2283262)
Method in brief: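 A cell-free filter binding assay read by scintillation counting, with displacement of a specific radioligand measured after 1 hour. The receptor source was SK-N-MC extracts (cells pretreated with isoproterenol and 8-bromo-cAMP). Compounds were first tested at 25 uM in duplicate and then in concentration series.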

[11] = test system: guinea pig Leukotriene B4 Receptor (LTB4), gene 100379538; assay: NVS_GPCR_gLTB4: NovaScreen (NVS) G Protein-Coupled Receptor Assay for guinea pig Leukotriene B4 Receptor (LTB4) (AID 2283247)
Method in brief: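 Membranes from guinea pig spleen incubated 2 h with radioligand and compound; bound counts measured by filtration and scintillation. Screened first at 25 uM in duplicate, then actives titrated to a 50 uM top concentration relative to DMSO.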

[12] = target: Beta-2 adrenergic receptor (Homo sapiens) (UniProt P07550); assay: NVS_GPCR_hAdrb2: NovaScreen (NVS) G Protein-Coupled Receptor Assay for human Adrenergic, Beta 2 Receptor (Adrb2) (AID 2283261)
Method in brief: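 Compounds screened in duplicate at 25 uM, then actives in concentration series. Human beta-2 receptor from CHO material, cell-free; radioligand displacement after 1 h measured by filtration and scintillation against DMSO baseline.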

[13] = target: human Dopamine Receptor D4.4 (DRD4.4), DRD4 (gene 1815) (UniProt P21917); assay: NVS_GPCR_hDRD4.4: NovaScreen (NVS) G Protein-Coupled Receptor Assay for human Dopamine Receptor D4.4 (DRD4.4) (AID 2283264)
Method in brief: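 Filter-binding assay with a tritiated or iodinated ligand, cell-free receptor prepared from CHO, 1 hour. Loss of bound radioactivity versus DMSO; single 25 uM duplicate screen, then concentration-response for actives.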

[14] = target: human Adenosine A1 Receptor (AdoRA1), ADORA1 (gene 134) (UniProt P30542); assay: NVS_GPCR_hAdoRA1: NovaScreen (NVS) G Protein-Coupled Receptor Assay for human Adenosine A1 Receptor (AdoRA1) (AID 2283254)
Method in brief: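 Each chemical is first tested twice at 25 uM, actives later in dilution series, against a radioligand bound to human cortex membranes; after 1 h, filter-retained counts are compared with DMSO controls, lower signal indicating displacement.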

[15] = target: Adenosine receptor A1 (Bos taurus) (UniProt P28190); assay: NVS_GPCR_bAdoR_NonSelective: NovaScreen (NVS) G Protein-Coupled Receptor Assay for bovine Adenosine Receptor (AdoR), Non-selective Binding (AID 2283244)
Method in brief: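 Cell-free binding with membranes from bovine striatum: radioligand displaced by test chemical, read after 1 h by filtration and scintillation. Single-point 25 uM duplicate primary, 50 uM top concentration in follow-up curves, DMSO baseline.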

[16] = NVS_GPCR_bNPY_NonSelective: NovaScreen (NVS) G Protein-Coupled Receptor Assay for bovine Neuropeptide Y (NPY) Receptor, Non-selective Binding (AID 2283245)
Method in brief: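 Displacement of radioligand from bovine hippocampal membrane receptors, read by filtration and scintillation counting after 1 hour. Concentration-response to a top of 50 uM followed a 25 uM duplicate primary screen. Loss of signal versus DMSO.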

Chain of human Adrenergic, Alpha 2c Receptor (Adra2C), ADRA2C (gene 152) (P18825 whole entry, looked up): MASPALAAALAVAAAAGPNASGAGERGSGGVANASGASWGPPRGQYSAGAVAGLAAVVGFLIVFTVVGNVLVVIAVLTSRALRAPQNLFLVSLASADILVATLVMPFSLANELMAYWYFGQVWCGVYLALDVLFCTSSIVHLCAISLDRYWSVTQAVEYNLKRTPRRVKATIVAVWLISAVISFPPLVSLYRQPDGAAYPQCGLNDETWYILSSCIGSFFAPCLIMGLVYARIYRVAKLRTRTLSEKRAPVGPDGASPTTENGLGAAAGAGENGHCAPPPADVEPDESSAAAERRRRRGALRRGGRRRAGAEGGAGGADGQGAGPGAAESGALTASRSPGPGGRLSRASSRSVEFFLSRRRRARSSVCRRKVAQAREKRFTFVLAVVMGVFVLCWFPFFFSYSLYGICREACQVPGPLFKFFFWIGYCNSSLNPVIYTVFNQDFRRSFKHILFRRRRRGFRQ
Chain of human Dopamine Receptor D4.4 (DRD4.4), DRD4 (gene 1815) (P21917 whole entry, looked up): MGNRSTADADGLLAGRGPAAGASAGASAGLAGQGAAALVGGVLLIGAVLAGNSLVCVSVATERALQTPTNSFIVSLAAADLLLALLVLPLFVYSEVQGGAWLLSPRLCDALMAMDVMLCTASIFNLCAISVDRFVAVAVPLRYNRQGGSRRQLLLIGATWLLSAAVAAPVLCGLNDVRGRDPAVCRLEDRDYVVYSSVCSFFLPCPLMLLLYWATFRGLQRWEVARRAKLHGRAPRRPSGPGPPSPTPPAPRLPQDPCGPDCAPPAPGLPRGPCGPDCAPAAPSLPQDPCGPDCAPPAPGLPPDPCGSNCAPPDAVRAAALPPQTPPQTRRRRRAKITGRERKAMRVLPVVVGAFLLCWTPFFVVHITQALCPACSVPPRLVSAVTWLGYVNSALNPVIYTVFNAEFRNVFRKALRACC
Chain of human Adrenergic, Alpha 2A Receptor (Adra2A), ADRA2A (gene 150) (P08913 whole entry, looked up): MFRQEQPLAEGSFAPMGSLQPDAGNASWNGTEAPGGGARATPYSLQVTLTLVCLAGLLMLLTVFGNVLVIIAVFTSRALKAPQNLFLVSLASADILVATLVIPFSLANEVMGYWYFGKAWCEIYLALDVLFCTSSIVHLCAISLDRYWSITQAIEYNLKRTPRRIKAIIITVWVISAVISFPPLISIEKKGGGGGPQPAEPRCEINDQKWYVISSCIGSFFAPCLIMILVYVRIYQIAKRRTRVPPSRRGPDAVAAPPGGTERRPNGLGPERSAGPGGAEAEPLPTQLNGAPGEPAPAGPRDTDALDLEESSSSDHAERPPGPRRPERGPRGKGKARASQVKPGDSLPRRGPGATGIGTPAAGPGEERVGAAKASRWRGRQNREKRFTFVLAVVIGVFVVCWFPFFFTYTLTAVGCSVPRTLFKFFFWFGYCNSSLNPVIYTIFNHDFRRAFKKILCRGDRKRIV
Chain of human Serotonin, 5-Hydroxytryptamine Receptor 5A (5HT5A), HTR5A (gene 3361) (P47898 whole entry, looked up): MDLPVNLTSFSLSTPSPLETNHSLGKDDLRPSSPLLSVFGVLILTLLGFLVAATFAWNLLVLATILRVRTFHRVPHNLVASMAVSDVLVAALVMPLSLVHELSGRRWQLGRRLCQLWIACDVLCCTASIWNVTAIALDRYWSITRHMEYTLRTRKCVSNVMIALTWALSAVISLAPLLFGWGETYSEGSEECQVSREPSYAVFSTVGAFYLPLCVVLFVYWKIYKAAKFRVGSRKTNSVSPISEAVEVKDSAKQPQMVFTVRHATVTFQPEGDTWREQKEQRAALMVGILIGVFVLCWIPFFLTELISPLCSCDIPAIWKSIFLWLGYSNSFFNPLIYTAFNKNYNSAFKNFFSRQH
Chain of human Serotonin, 5-Hydroxytryptamine Receptor 6 (5HT6), HTR6 (gene 3362) (P50406 whole entry, looked up): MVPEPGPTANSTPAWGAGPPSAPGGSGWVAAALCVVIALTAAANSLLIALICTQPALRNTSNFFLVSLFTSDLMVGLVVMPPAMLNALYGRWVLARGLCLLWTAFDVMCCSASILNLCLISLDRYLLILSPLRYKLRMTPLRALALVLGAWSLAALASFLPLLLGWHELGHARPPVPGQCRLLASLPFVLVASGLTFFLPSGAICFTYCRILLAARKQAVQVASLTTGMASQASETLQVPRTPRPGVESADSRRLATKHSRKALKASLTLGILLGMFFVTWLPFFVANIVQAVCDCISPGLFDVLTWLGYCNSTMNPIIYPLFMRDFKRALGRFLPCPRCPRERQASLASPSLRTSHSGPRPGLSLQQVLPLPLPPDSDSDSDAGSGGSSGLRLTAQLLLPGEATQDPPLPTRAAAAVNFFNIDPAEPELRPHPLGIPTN
Chain of human Adrenergic, Beta 1 Receptor (Adrb1), ADRB1 (gene 153) (P08588 whole entry, looked up): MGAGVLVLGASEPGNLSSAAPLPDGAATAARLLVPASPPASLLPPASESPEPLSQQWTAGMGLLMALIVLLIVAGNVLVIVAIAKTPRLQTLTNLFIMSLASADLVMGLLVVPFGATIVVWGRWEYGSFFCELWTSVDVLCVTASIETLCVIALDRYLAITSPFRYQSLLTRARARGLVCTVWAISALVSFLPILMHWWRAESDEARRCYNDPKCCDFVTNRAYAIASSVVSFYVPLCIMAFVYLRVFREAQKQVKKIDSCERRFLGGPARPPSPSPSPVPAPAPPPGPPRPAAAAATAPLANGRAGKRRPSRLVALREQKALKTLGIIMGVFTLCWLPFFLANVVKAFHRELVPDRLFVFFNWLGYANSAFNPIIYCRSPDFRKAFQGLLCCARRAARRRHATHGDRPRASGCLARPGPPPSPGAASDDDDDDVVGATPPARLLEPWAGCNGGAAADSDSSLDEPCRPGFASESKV
Chain of human Serotonin, 5-Hydroxytryptamine Receptor 7 (5HT7), HTR7 (gene 3363) (P34969 whole entry, looked up): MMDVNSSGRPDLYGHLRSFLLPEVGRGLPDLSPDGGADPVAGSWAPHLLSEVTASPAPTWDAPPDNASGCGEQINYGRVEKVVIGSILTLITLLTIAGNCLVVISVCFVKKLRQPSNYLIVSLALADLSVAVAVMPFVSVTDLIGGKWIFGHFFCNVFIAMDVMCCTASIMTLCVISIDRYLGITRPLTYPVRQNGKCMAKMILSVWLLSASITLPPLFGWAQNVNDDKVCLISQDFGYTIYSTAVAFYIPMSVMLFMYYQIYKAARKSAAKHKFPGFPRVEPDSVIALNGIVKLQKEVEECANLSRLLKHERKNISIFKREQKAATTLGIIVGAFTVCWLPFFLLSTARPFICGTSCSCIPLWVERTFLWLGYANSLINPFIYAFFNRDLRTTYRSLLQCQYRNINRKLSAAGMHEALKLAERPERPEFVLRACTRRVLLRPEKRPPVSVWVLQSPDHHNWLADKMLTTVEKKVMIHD
Chain of guinea pig Opioid, Kappa 1 Receptor (OpiateK), OPRK1 (gene 100135587) (P41144 whole entry, looked up): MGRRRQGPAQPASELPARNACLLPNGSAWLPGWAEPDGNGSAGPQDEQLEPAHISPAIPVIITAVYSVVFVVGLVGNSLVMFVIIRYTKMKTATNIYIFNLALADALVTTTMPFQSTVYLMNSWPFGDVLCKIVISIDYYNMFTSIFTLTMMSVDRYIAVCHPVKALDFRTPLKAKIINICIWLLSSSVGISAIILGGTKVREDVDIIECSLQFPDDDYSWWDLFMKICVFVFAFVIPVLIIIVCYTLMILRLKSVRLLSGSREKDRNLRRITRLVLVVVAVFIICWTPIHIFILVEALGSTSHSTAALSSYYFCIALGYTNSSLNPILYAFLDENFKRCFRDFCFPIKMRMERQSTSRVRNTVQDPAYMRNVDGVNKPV
Chain of human Adrenergic, Beta 3 Receptor (Adrb3), ADRB3 (gene 155) (P13945 whole entry, looked up): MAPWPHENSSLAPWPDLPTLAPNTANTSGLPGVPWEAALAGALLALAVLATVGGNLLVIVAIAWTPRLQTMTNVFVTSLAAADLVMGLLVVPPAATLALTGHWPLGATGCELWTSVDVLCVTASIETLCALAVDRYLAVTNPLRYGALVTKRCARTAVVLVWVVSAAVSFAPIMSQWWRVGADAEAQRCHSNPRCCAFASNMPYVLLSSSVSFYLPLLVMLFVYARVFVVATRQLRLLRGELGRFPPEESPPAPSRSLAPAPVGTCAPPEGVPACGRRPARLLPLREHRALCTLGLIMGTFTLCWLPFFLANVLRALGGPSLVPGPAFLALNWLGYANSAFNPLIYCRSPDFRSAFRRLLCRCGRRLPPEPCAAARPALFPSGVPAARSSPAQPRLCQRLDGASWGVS
Chain of human Adenosine A1 Receptor (AdoRA1), ADORA1 (gene 134) (P30542 whole entry, looked up): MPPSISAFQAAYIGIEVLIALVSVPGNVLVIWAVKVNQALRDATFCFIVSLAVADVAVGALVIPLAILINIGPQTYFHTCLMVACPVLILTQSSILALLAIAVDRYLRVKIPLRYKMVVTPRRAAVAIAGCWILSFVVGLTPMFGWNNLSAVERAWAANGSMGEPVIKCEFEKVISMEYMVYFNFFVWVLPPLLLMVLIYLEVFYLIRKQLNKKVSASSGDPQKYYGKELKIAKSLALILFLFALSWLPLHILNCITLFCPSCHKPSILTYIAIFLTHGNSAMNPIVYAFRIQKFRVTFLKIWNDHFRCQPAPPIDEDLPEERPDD
Chain of Beta-2 adrenergic receptor (Homo sapiens) (P07550 whole entry, looked up): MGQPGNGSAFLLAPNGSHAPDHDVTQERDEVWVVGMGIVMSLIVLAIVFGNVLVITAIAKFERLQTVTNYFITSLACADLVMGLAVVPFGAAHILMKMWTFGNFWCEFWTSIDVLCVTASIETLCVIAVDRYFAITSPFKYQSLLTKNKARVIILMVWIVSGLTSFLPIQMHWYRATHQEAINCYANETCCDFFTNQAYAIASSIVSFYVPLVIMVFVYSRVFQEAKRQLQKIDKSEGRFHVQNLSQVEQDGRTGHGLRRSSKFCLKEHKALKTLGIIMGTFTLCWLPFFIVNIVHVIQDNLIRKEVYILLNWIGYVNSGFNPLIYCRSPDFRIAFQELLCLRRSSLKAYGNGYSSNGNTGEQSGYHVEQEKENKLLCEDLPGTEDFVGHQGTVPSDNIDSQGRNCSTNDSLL

For `CC(C)(C)c1ccccc1`, the outcome [1] was “inactive”.

With `CC1(C)C(=O)NC(=O)N1CO` the outcome [2] was “inactive”.

For `CCCC[C@H]1CN(CC2CCOCC2)C(=O)OC12CCN(C1(C)CCN(C(=O)c3c(C)ncnc3C)CC1)CC2`, the AC50 [3] was 3.04 µM (active).

For `CCCCCCC(CCCCCCCCCCC(=O)OCC(COC(C)=O)OC(C)=O)OC(C)=O` (stereo not drawn), the outcome [4] was “inactive”.

With `COc1ccc(OC(F)(F)F)cc1CN[C@H]1CCCN[C@H]1c1ccccc1` the AC50 [5] was 7.82 µM (active), the AC50 [3] was 25 µM (active) and the outcome [6] was “inactive”. The AC50 [7] was 25 µM (active), the AC50 [2] was 9.71 µM (active) and the AC50 [8] was 13.4 µM (active). The AC50 [9] was 10.6 µM (active) and the AC50 [10] was 20.5 µM (active).

In the case of `CC(C)(O)c1ccc(CNC(=O)c2cccnc2Oc2ccc(F)cc2)cc1`, the AC50 [11] is reported as 4.68 µM (active) and the outcome [7] is reported as “inactive”.

In the case of `CCc1nc(N)nc(N)c1-c1ccc(Cl)cc1`, the outcome [3] is reported as “inactive”, the outcome [6] is reported as “inactive” and the AC50 [1] is reported as 4.76 µM (active). The AC50 [8] was 4.81 µM (active), the outcome [12] was “inactive” and the AC50 [13] was 5.9 µM (active).

With `O=C(N[C@@H](c1ccccc1)[C@@H]1CCCCN1)c1cccc(C(F)(F)F)c1Cl` the outcome [3] was “inactive”, the AC50 [7] was 0.641 µM (active) and the AC50 [1] was 8.16 µM (active). For the same molecule, the outcome [10] was “inactive” and the outcome [13] was “inactive”.

In the case of `C=CCCCCCCCCCCCC`, the outcome [14] is reported as “inactive”.

With `CC(=O)O[C@]1(C(C)=O)CC[C@H]2[C@@H]3C=C(Cl)C4=CC(=O)[C@@H]5C[C@@H]5[C@]4(C)[C@H]3CC[C@@]21C` the outcome [6] was “inactive”.

For `NC=O`, the outcome [11] was “inactive”.

For `CN(C)C(=O)NC1(c2ccccc2)CCN(CCC[C@]2(c3ccc(Cl)c(Cl)c3)CCCN(C(=O)c3ccccc3)C2)CC1`, the outcome [15] was “inactive”, the outcome [16] was “inactive” and the AC50 [3] was 5.86 µM (active). For the same molecule, the outcome [6] was “inactive”, the AC50 [7] was 3.56 µM (active) and the outcome [1] was “inactive”. For the same molecule, the outcome [10] was “inactive” and the AC50 [13] was 6.25 µM (active).

In the case of `Cn1cnc2c1c(=O)[nH]c(=O)n2C`, the outcome [10] is reported as “inactive”.

In the case of `CC(C)c1cccc(C(C)C)c1`, the outcome [4] is reported as “inactive”.

For `CSc1ccc(Oc2ccc(S(N)(=O)=O)cc2CN(C)C)cc1C`, the AC50 [6] was 7.53 µM (active), the AC50 [7] was 13.5 µM (active) and the AC50 [2] was 2.79 µM (active). For the same molecule, the AC50 [1] was 12.5 µM (active), the AC50 [8] was 0.263 µM (active) and the AC50 [9] was 5.83 µM (active). The outcome [10] was “inactive” and the AC50 [13] was 25 µM (active).

For `CCCCC(CC)COC(=O)CCCCCCCC(=O)OCC(CC)CCCC` (stereo not drawn), the outcome [4] was “inactive”.

For `COC(=O)[C@H]1[C@H]2C[C@@H]3c4[nH]c5cc(OC)ccc5c4CCN3C[C@H]2C[C@@H](OC(=O)c2cc(OC)c(OC)c(OC)c2)[C@@H]1OC`, the AC50 [12] was 12.1 µM (active).

For `CO[C@@H]1COCC[C@@H]1N[C@@H]1CC[C@@](C(=O)N2CCc3ncc(C(F)(F)F)cc3C2)(C(C)C)C1`, the outcome [5] was “inactive”.

In the case of `O=C1OC(c2ccc(O)cc2)(c2ccc(O)cc2)c2ccccc21`, the AC50 [7] is reported as 4.09 µM (active) and the AC50 [14] is reported as 1.03 µM (active).

With `C#CC(O)C(CC)CCCC` (stereo not drawn) the AC50 [11] was 2.8 µM (active).

In the case of `Cc1ccc(-c2cc(C(F)(F)F)nn2-c2ccc(S(N)(=O)=O)cc2)cc1`, the AC50 [4] is reported as 4.96 µM (active).

In the case of `O=C(O)c1[nH]n(-c2ccc(S(=O)(=O)O)cc2)c(=O)c1N=Nc1ccc(S(=O)(=O)O)cc1`, the outcome [6] is reported as “inactive”, the AC50 [7] is reported as 43.3 µM (active) and the outcome [1] is reported as “inactive”. For the same molecule, the outcome [9] was “inactive” and the AC50 [13] was 16.5 µM (active).
